The nature of experiment [1]: viability loss in pontine glioma line – cell-based, SU-DIPG-XVII, MIPE5.0, CellTiter-Glo, qHTS, dose response (AID 1347060; cut-off not given, nearly all actives have AC50 up to about 26 µM;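 as to AC50: cells exposed to compound for 48 hours before viability readout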). To be noted: CellTiter-Glo ATP luminescence.
The nature of experiment [2]: viability loss in pontine glioma line – cell-based, JHH-DIPG-1, MIPE4.0, CellTiter-Glo, qHTS, dose response (AID 1347062; cut-off not given, nearly all actives have AC50 up to about 27 µM;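 as to AC50: cells exposed to compound for two days before readout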). To be noted: JHH-DIPG-1 viability, CellTiter-Glo ATP luminescence.
Experiment [3] can be described thus: viability loss in pontine glioma line – cell-based, SU-DIPG-IV, MIPE4.0, CellTiter-Glo, qHTS, dose response (AID 1347063; cut-off not given, nearly all actives have AC50 up to about 30 µM;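 also: compound exposure lasted 48 hours before the viability readout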). The conditions noted are these: CellTiter-Glo ATP luminescence.
Experiment [4] can be described thus: viability loss in pontine glioma line – cell-based, SU-DIPG-XIII, MIPE5.0, CellTiter-Glo, qHTS, dose response (AID 1347064; cut-off not given, nearly all actives have AC50 up to about 23 µM;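 as to AC50: cells exposed to compound for 48 hours before the viability read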). To be noted: CellTiter-Glo ATP luminescence.
Experiment [5] in a line: viability loss in pontine glioma line – cell-based, SU-DIPG-XXV, MIPE5.0, CellTiter-Glo, qHTS, dose response (AID 1347065; cut-off not given, nearly all actives have AC50 up to about 26 µM;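 also: cells exposed to compound for 48 hours before ATP readout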). To be noted: CellTiter-Glo ATP luminescence.
Experiment [6] can be described thus: growth inhibition of DIPG cells – cell-based, MIPE4.0 library, CellTiter-Glo luminescence, qHTS (AID 1347066; cut-off not given, nearly all actives have AC50 up to about 30 µM;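 also: cells exposed to compound for 48 hours before readout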). To be noted: SU-DIPG-VI viability, CellTiter-Glo ATP luminescence.
The nature of experiment [7]: JHH-DIPG-1 glioma cell viability, MIPE5.0 library, CellTiter-Glo luminescence, qHTS (AID 1347067; cut-off not given, nearly all actives have AC50 up to about 26 µM;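 also: cells exposed to compound for 48 hours before readout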). The conditions noted are these: JHH-DIPG-1 glioma viability, CellTiter-Glo ATP luminescence.
Experiment [8] is described as follows: growth inhibition of DIPG cells – cell-based, MIPE5.0 library, qHTS (AID 1347068; cut-off not given, nearly all actives have IC50 up to about 30 µM;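 as to IC50: cells exposed to compound for 48 hours before viability readout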). The conditions noted are these: SU-DIPG-XXV viability.
Experiment [9] is described as follows: viability loss with induced miR-34 in A549 – imaging, A549 dox-inducible miR-34, nuclei and caspase counts, primary screen (AID 1347080;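 active = compounds whose cell count with miR-34 switched on is under 0.7 times the count with it off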). The conditions noted are these: A549 miR-34 inducible, Hoechst nuclei count, 48 h.
The nature of experiment [10]: MELAS cybrid and Rieske KO viability enhancers – cell-based, MELAS cybrids, Rieske KO mouse fibroblasts, CellTiter-Glo, primary screen (AID 1508586;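 active = mean z-score across replicates of 1.96 or higher in either the MELAS or the Rieske mutant cell line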;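 also: z relative to plate mean and SD of compound and empty wells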). To be noted: low glucose.
Experiment [11] can be described thus: compounds altering HSF1 focus formation in cells – imaging, Selleck Cancer Library (AID 1347162; in the data active = plate-normalised HSF1 focus index below about 0.46). To be noted: human cells, HSF1 nuclear foci imaging, at 10 µM; SSMD: measured here: HSF1 foci SSMD mean; cell count: measured here: cell number; plate-normalised HSF1 focus index: stronger effect = lower value.
The nature of experiment [12]: drug combination growth inhibition, ovarian cancer – cell-based, oncology-focused library, rucaparib conditional, profiling panel (AID 1508598). The conditions noted are these: patient-derived ovarian cancer cells, CellTiter-Glo viability, 144 h, stronger effect = lower value.
Experiment [13] is described as follows: viability loss in pontine glioma line – cell-based, SU-DIPG-XIII, MIPE4.0, CellTiter-Glo, qHTS, dose response (AID 1347061; cut-off not given, nearly all actives have AC50 up to about 37 µM;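 also: cells exposed to compound for 48 hours before readout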). The conditions noted are these: CellTiter-Glo ATP luminescence.
[14] abbreviates: stronger effect = lower value, cell number ratio, induced over uninduced.
Setting [15] is: measured here: relative caspase fold change +Dox/-Dox.
The mark [16] stands for this setting: measured here: total cells with miR-34 induction, stronger effect = lower value.
[17] abbreviates: measured here: total cells without miR-34 induction.
The mark [18] stands for this setting: MELAS cybrid survival, CellTiter-Glo 48 h, stronger effect = higher value.
Setting [19] is: Rieske KO mouse fibroblast survival, CellTiter-Glo 72 h.

Inconclusive results are not listed. Calls of active or inactive are those of the source.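 The calls were made as follows, unless noted: active = normalized viability below 100% at a tested concentration; inactive = the rest.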

This note sets out measurements from PubChem BioAssay.

Turning to `NS(=O)(=O)c1cccc2c1C(=O)c1cccc(O)c1C2=O`, the AC50 was 2350 nM (active) in experiment [1]; 1180 nM (active) in experiment [2]; 332 nM (active) in experiment [3]; 1180 nM (active) in experiment [4]; 1860 nM (active) in experiment [5]; 526 nM (active) in [6]. The AC50 in experiment [7] is 2090 nM (active). In [8], the IC50 was 9340 nM (active).
As to `C=CC(=O)Nc1ccc2ncnc(Nc3ccc(OCc4cccc(F)c4)c(Cl)c3)c2c1`, the AC50 in experiment [1] is 5250 nM (active); in experiment [2], 23500 nM (active); in [3], 1320 nM (active); in experiment [4] it was 11800 nM (active); in experiment [5], 6610 nM (active); in experiment [6] it was 4690 nM (active). Besides, the AC50 in experiment [7] was 8330 nM (active). Besides, the IC50 in experiment [8] was 14800 nM (active). In addition, the fold change in [9] (setting [14]) was 0.764 (inactive); in [9] (setting [15]), 2.08. Also, the figures for the cell count in experiment [9] (setting [16]) and in experiment [9] (setting [17]) were 4290 and 5610, respectively. Besides, the z-score is -0.263 (inactive) in experiment [10] (setting [18]) and 0.764 in experiment [10] (setting [19]).
In the case of `Cc1cc(CN2CCN(c3c(Br)cnc4nc(-c5ccc(N6CCN(C)CC6)cc5)[nH]c34)CC2)no1`, the concentration at half-maximal activity (AC50) was 1660 nM (active) in experiment [1]; 7430 nM (active) in experiment [2]; 5260 nM (active) in [3]; 3320 nM (active) in experiment [4]; 1050 nM (active) in [5]; 14800 nM (active) in experiment [6]. Moreover, the AC50 in experiment [7] is 2630 nM (active). For the same compound, the IC50 in experiment [8] is 8330 nM (active). The fold change was 1.05 (inactive) in experiment [9] (setting [14]) and 0.921 in experiment [9] (setting [15]). Besides, the cell count in experiment [9] (setting [16]) turned out to be 3400; in [9] (setting [17]) it was 3250. The z-score is -0.545 (inactive) in experiment [10] (setting [18]) and -0.677 in experiment [10] (setting [19]).
`C/C(=N\NC(=S)N1CCC1)c1ccccn1`: the AC50 in experiment [1] was 9.34 nM (active); in experiment [2] it was 1480 nM (active); in experiment [3], 10.5 nM (active); in experiment [4], 23.5 nM (active); in [5] it was 13.2 nM (active); in [6] it was 9350 nM (active).
With `CNC(=O)c1ccc(N2C(=S)N(c3cnc(C#N)c(C(F)(F)F)c3)C(=O)C23CCC3)cc1F`, the compound was called inactive in [1], in experiment [4], in [5], in [7] and in experiment [8]. The AC50 in experiment [2] is 935 nM (active); in [3], 1320 nM (active); in experiment [6], 18700 nM (active). Besides, the fold change in experiment [9] (setting [14]) is 0.909 (inactive); in experiment [9] (setting [15]), 0.701. Besides, the cell count in experiment [9] (setting [16]) stood at 9240; in [9] (setting [17]), 10200. Also, the results for the z-score in experiment [10] (setting [18]) and in experiment [10] (setting [19]) were -0.228 (inactive) and 0.855, respectively.
Consider `Cn1cnc(=N)c2[nH]cnc21`, for which the result in [1], in experiment [4], in experiment [5], in [7] and in [8] was inactive. For the same compound, the figures for the AC50 in experiment [2], in experiment [3] and in experiment [6] were 4690 nM (active), 4690 nM (active) and 235 nM (active), respectively. For the same compound, the fold change was 0.904 (inactive) in experiment [9] (setting [14]) and 0.712 in [9] (setting [15]). Further, the cell count in experiment [9] (setting [16]) came to 9400; in experiment [9] (setting [17]) it was 10400; in experiment [11], 7250. The SSMD in [11] amounted to 2.26. Besides, the plate-normalised HSF1 focus index in experiment [11] is 1.08 (inactive). In addition, the values for the z-score in experiment [10] (setting [18]) and in experiment [10] (setting [19]) were -0.304 (inactive) and -0.808, respectively. Also, the viability in [12] (at 0.000305 µM, OCI-C5x cells, with rucaparib 10 µM, 100% = cells with rucaparib alone) was 112% (inactive); in [12] (at 0.000305 µM, OCI-C5x cells, without rucaparib) it was 111% (inactive); in [12] (at 0.000305 µM, OCI-P5x cells, with rucaparib 20 µM, 100% = cells with rucaparib alone) it was 99% (active); in [12] (at 0.000305 µM, OCI-P5x cells, without rucaparib), 94.2% (active); in experiment [12] (at 0.00122 µM, OCI-C5x cells, with rucaparib 10 µM, 100% = cells with rucaparib alone), 111% (inactive); in [12] (at 0.00122 µM, OCI-C5x cells, without rucaparib), 114% (inactive). For the same compound, the viability in [12] (at 0.00122 µM, OCI-P5x cells, with rucaparib 20 µM, 100% = cells with rucaparib alone) was 100% (inactive); in experiment [12] (at 0.00122 µM, OCI-P5x cells, without rucaparib), 97.1% (active); in experiment [12] (at 0.00488 µM, OCI-C5x cells, with rucaparib 10 µM, 100% = cells with rucaparib alone), 107% (inactive); in experiment [12] (at 0.00488 µM, OCI-C5x cells, without rucaparib), 119% (inactive); in [12] (at 0.00488 µM, OCI-P5x cells, with rucaparib 20 µM, 100% = cells with rucaparib alone) it was 108% (inactive); in experiment [12] (at 0.00488 µM, OCI-P5x cells, without rucaparib) it was 99.6% (active). Besides, the viability in [12] (at 0.0195 µM, OCI-C5x cells, with rucaparib 10 µM, 100% = cells with rucaparib alone) was 114% (inactive); in experiment [12] (at 0.0195 µM, OCI-C5x cells, without rucaparib), 112% (inactive); in [12] (at 0.0195 µM, OCI-P5x cells, with rucaparib 20 µM, 100% = cells with rucaparib alone), 113% (inactive); in [12] (at 0.0195 µM, OCI-P5x cells, without rucaparib) it was 102% (inactive); in experiment [12] (at 0.0781 µM, OCI-C5x cells, with rucaparib 10 µM, 100% = cells with rucaparib alone), 107% (inactive); in [12] (at 0.0781 µM, OCI-C5x cells, without rucaparib) it was 111% (inactive). Besides, the viability in experiment [12] (at 0.0781 µM, OCI-P5x cells, with rucaparib 20 µM, 100% = cells with rucaparib alone) was 116% (inactive); in experiment [12] (at 0.0781 µM, OCI-P5x cells, without rucaparib), 107% (inactive); in [12] (at 0.313 µM, OCI-C5x cells, with rucaparib 10 µM, 100% = cells with rucaparib alone), 112% (inactive); in experiment [12] (at 0.313 µM, OCI-C5x cells, without rucaparib), 116% (inactive); in experiment [12] (at 0.313 µM, OCI-P5x cells, with rucaparib 20 µM, 100% = cells with rucaparib alone), 107% (inactive); in experiment [12] (at 0.313 µM, OCI-P5x cells, without rucaparib) it was 109% (inactive). Moreover, the viability in experiment [12] (at 1.25 µM, OCI-C5x cells, with rucaparib 10 µM, 100% = cells with rucaparib alone) was 110% (inactive); in experiment [12] (at 1.25 µM, OCI-C5x cells, without rucaparib), 115% (inactive); in experiment [12] (at 1.25 µM, OCI-P5x cells, with rucaparib 20 µM, 100% = cells with rucaparib alone) it was 109% (inactive); in experiment [12] (at 1.25 µM, OCI-P5x cells, without rucaparib), 109% (inactive); in experiment [12] (at 5 µM, OCI-C5x cells, with rucaparib 10 µM, 100% = cells with rucaparib alone) it was 100% (inactive); in experiment [12] (at 5 µM, OCI-C5x cells, without rucaparib) it was 125% (inactive). The viability was 116% (inactive) in experiment [12] (at 5 µM, OCI-P5x cells, with rucaparib 20 µM, 100% = cells with rucaparib alone) and 110% (inactive) in experiment [12] (at 5 µM, OCI-P5x cells, without rucaparib).
On to `C=C[C@H]1CN2CCC1C[C@@H]2C(O)c1ccnc2ccc(OC)cc12` (stereo partly specified), for which the result in experiment [1], in experiment [2], in [3], in [4], in experiment [5] and in experiment [6] was inactive. For the same compound, the call in [7] and in experiment [8] was inactive. For the same compound, the fold change in experiment [9] (setting [14]) is 0.966 (inactive); in experiment [9] (setting [15]), 0.977. Further, the cell count in [9] (setting [16]) came to 5680; in experiment [9] (setting [17]), 5880.
As to `Cc1cnc(Nc2cccc(CN3CCOCC3)c2)nc1Nc1cccc(S(=O)(=O)NC(C)(C)C)c1`, the AC50 in [1] was 332 nM (active); in experiment [2] it was 7430 nM (active); in [3] it was 5260 nM (active); in experiment [4], 2950 nM (active); in [5], 1180 nM (active); in experiment [6] it was 14800 nM (active). The half-maximal activity concentration (AC50) in experiment [7] was 2350 nM (active).
With `Cc1ccc(Nc2cc(-c3cccc(N4C(=O)c5ccccc5C4=O)c3)ncn2)cc1NS(C)(=O)=O`, the figures for the AC50 in experiment [1] and in experiment [3] were 20900 nM (active) and 18700 nM (active), respectively. In addition, the call in experiment [2] was inactive.
Turning to `CSc1cccc(Nc2ncc3cc(-c4c(Cl)cccc4Cl)c(=O)n(C)c3n2)c1`, the AC50 in experiment [1] is 1480 nM (active); in [5], 1050 nM (active); in [7], 1180 nM (active). In addition, in experiment [13], the result was inactive.
